Only some compounds are listed: those with a hit (about 1.3% of all), similar ones and a draw of the others.
PI5P4Ka inh = qHTS for Inhibitors of phosphatidylinositol 5-phosphate 4-kinase (PI5P4K); PI5P4Kalpha enzyme, ADP-Glo luminescence, 60 min; active compounds read low; max response, %; 330,000 tested, 1.2% active; AID 652105, 2013; active = max response of -50% or lower; inconclusive = between -30% and -50%; inactive = -30% or higher; note: value at the top dose of about 77 µM; % is set by controls: 0 for no effect and ±100 for the full control effect
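Human PI5P4Kalpha with substrate in 0.038 M HEPES pH 7.4, 0.28 mM EGTA, 0.1% CHAPS, 5% DMSO; reaction started with 5 microM ATP (final), 60 min at room temperature. ADP formed read by ADP-Glo luminescence.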
WRN helicase inh-1 = qHTS for Inhibitors of WRN Helicase; Bifunctional 3'-5' exonuclease/ATP-dependent helicase WRN (Homo sapiens), Q14191; WRN helicase unwinding, fluorescent forked duplex, kinetic; Potency, µM (top dose mostly 114 µM), for inactives: top-dose activity change, negative = inhibition, hits mostly inhibitors; 360,000 tested, 0.46% active; note: potency is the fitted concentration of half-maximal effect; % is set by controls: 0 for no effect and ±100 for the full control effect; nearly all actives have a fitted effect of over 55% in size
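Enzyme (20 nM final) and test compound sit together 15 min at room temperature before substrate addition. Substrate is a single-forked duplex oligonucleotide (100 nM) labelled with fluorophore and quencher, with 2 mM ATP; helicase unwinding raises red fluorescence, read kinetically.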
Pin1 inhibitor = qHTS Assay to Find Inhibitors of Pin1. Peptidyl-prolyl cis-trans isomerase NIMA-interacting 1 (Homo sapiens), Q13526. Pin1 FP peptide displacement, HiFluor488, 10 min. Potency, µM (titrated, usually from 115 µM), for the others: at the top dose activity, negative = inhibition, most hits filed as inhibitors. 390,000 tested, 0.009% active; active = well fitted inhibition curve with a large enough effect in the polarisation, with a control signal flat, not every such curve was filed as active; inconclusive = small, poorly fitted or top-dose-only effect, or effect the other way, or a change in a side signal; inactive = no such curve, though single readings can be large or run the other way; the % refers to the polarisation; note: potency is the fitted concentration of half-maximal effect; % is set by controls: 0 for no effect and ±100 for the full control effect
Glioma ERSR ind = qHTS for Inducers of the Endoplasmic Reticulum Stress Response (ERSR) in Human Glioma: qHTS | AID 602332, 2012 | 420,000 tested, 0.02% active | Potency, µM, inactives show at the highest dose activation, hits mostly activators | U87-MG GRP78 promoter luciferase reporter, 16 h; note: potency is the fitted concentration of half-maximal effect; series mostly up to about 76 µM; % of control where 0% means no effect; nearly all actives have a fitted effect of over 35% in size
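ERSR induction read as luciferase luminescence (Bright-Glo, 10 min at room temperature) in stably transfected human U87-MG glioma cells exposed to compounds for 16 h, using GRP78 as sensor.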
FEN1 inh-1 = qHTS Assay for the Inhibitors of Human Flap endonuclease 1 (FEN1); P39748; Recombinant FEN1 flap cleavage, fluorescence, 15 min; Potency, µM (highest dose often 114 µM), for inactives: at the highest dose activity change, negative = inhibition, hits mostly inhibitors; 390,000 tested, 0.35% active; AID 588795, 2011; note: potency is the fitted concentration of half-maximal effect; % is set by controls: 0 for no effect and ±100 for the full control effect; nearly all actives have a fitted effect of over 65% in size
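Quantitative HTS format: each compound was titrated, incubated with 10 nM nuclease for 15 min at room temperature, then challenged with flap substrate at 50 nM final. Signal change over 15 min gave concentration–effect curves.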
PGK inhibitor = qHTS Assay to Find Inhibitors of Phosphoglycerate Kinase; Phosphoglycerate kinase, glycosomal (Trypanosoma brucei brucei), P07378; PGK/GAPDH coupled, Kinase-Glo luminescence, 60 min; Potency, µM (top dose mostly 57.5 µM), inactives show top-dose activity change, negative = inhibition, most hits filed as inhibitors; 380,000 tested, 0.043% active; note: potency is the fitted concentration of half-maximal effect; % is set by controls: 0 for no effect and ±100 for the full control effect; nearly all actives have a fitted effect of over 60% in size
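Luminescent ATP detection (Kinase-Glo Plus) follows a 60-minute room-temperature incubation, with wells lacking PGK as controls. Buffer: 100 mM TEA (pH 7.6), 5 mM MgCl2, 0.01% Tween-20. Coupling enzyme GAPDH (100 nM final) supplies unstable 1,3-BPG in-well.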
FEN1 inh-2 = qHTS Assay for the Inhibitors of FEN1: Confirmatory Assay for Cherry-picked Compounds. Potency, µM, hits mostly inhibitors. FEN1 flap cleavage, TAMRA/BHQ2 fluorogenic DNA substrate. shares compounds with FEN1 inh-1. 880 tested, 79% active. AID 720498, 2013; note: potency is the fitted concentration of half-maximal effect; nearly all actives have a fitted effect of over 60% in size
WRN helicase inh-2 = qHTS for Inhibitors of WRN Helicase: Confirmatory Assay for Cherry-picked Compounds; 610 tested, 63% active; AID 720497, 2013; Potency, µM (series often up to 57.1 µM), without a hit: at the highest dose activity, negative = inhibition, most hits filed as inhibitors; WRN helicase DNA unwinding, fluorescence kinetic; shares compounds with WRN helicase inh-1; note: potency is the fitted concentration of half-maximal effect; nearly all actives have a fitted effect of over 65% in size
TO DNA binding = qHTS for Inhibitors of WRN Helicase: Thiazole Orange DNA Binding Counterscreen; AID 720499, 2013; shares compounds with WRN helicase inh-1; 610 tested, 10% active; Potency, µM (series often up to 57.1 µM), for inactives: at the top dose activity change, negative = inhibition, most hits filed as inhibitors; thiazole orange DNA binding displacement, fluorescence;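 note: drop in dye fluorescence marks compound binding to DNA; potency is the fitted concentration of half-maximal effect; % is set by controls: 0 for no effect and ±100 for the full control effect; nearly all actives have a fitted effect of over 60% in size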
BLM helicase inh = qHTS for Inhibitors of WRN Helicase: BLM Helicase Counterscreen for WRN Inhibitors; shares compounds with WRN helicase inh-1; 610 tested, 60% active; Potency, µM (top dose mostly 57.1 µM), for the others: at the highest dose activity change, negative = inhibition, actives largely listed as inhibitors; Recombinant BLM helicase DNA unwinding, red fluorescence; note: potency is the fitted concentration of half-maximal effect; nearly all actives have a fitted effect of over 60% in size
Target sequence (P54132 whole entry, looked up): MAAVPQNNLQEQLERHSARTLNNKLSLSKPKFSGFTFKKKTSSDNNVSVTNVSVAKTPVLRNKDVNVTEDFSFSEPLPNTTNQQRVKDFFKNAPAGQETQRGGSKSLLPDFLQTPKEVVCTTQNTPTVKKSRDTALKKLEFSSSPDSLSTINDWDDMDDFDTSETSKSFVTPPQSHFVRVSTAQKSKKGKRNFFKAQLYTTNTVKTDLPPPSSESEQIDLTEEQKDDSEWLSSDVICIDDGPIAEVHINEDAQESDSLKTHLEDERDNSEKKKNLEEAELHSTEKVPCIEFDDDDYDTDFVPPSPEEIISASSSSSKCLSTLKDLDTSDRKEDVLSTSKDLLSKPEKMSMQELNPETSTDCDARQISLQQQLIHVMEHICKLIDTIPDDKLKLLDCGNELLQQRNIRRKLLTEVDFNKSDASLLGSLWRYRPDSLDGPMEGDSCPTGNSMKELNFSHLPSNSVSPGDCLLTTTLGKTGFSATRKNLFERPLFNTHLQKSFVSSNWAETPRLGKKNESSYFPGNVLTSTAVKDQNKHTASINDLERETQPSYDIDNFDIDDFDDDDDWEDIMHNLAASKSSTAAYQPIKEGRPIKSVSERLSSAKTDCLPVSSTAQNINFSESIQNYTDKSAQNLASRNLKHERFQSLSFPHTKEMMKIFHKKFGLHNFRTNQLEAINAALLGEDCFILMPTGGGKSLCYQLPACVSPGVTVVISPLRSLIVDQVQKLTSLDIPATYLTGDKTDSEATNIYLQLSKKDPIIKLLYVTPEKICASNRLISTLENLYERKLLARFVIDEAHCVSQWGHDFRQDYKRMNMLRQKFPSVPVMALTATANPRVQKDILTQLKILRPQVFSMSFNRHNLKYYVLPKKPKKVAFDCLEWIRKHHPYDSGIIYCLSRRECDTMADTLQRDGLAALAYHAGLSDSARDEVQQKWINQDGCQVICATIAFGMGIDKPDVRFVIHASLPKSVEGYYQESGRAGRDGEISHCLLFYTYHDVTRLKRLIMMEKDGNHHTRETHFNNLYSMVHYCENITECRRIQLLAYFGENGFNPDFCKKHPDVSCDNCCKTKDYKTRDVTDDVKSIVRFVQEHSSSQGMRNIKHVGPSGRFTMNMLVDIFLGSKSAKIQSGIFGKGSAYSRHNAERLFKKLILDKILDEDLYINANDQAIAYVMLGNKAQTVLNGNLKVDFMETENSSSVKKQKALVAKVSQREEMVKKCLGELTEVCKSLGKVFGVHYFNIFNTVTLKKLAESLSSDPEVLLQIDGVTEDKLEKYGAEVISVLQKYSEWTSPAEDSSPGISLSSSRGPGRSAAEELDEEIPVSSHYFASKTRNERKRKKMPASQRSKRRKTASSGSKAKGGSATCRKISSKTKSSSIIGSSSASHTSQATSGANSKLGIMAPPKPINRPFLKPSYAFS
ADP-Glo counter = qHTS for Inhibitors of PI5P4K: ADP-Glo counter assay; Potency, µM (titrated, usually from 76.9 µM), for the others: at the highest dose activity change, negative = inhibition, usual class: inhibitors; AID 743285, 2014; shares compounds with PI5P4Ka inh; ADP-Glo detection counter-screen, luciferase luminescence, no enzyme; 1,100 tested, under 10 active
* marks the source's active call; other numbers are inactive results; ? = inconclusive; · = not tested or not shown. Unless noted, calls come from the whole dose curve; as a rule, active = well fitted curve in the direction sought with a large enough effect; inconclusive = small, poorly fitted or top-dose-only effect, or another doubt; inactive = no such curve, though single readings can be large; an effect the other way counts as inactive or inconclusive.

SMILES | PI5P4Ka inh | WRN helicase inh-1 | Pin1 inhibitor | Glioma ERSR ind | FEN1 inh-1 | PGK inhibitor | FEN1 inh-2 | WRN helicase inh-2 | TO DNA binding | BLM helicase inh | others
NCCCNCCCCNC(=O)C(O)NC(=O)CCCCCCN=C(N)N (stereo not given) | · | · | · | -4.6% | · | · | · | · | · | ·
N#Cc1c(SCC(=O)Nc2nc3ccc(Br)cc3s2)sc2c(O)cc(=O)[nH]c12 | -101.7* | ? | ? | 3.3% | 28.2µM* | ? | ? | · | · | · | ADP-Glo counter=5.7%
O=C(O)c1cccc(-c2ccc(/C=c3/sc4nc5ccccc5n4c3=O)o2)c1 | ? | 39.8µM* | ? | -1.1% | 12.6µM* | ? | 75.7* | 4.82µM* | ? | 1.92µM*
CC(=O)Oc1cc(C(=O)OCC(=O)N2CCc3ccccc3C2)cc(OC(C)=O)c1OC(C)=O | -13.3 | 17.8µM* | -17.6% | 1.7% | 25.1µM* | ? | 23.9* | 27.1µM* | -5.2% | 21.5µM*
CC1(C)CN(c2cccc(C#N)c2)C1=O | -20.2 | 3.3% | -0.9% | -0.1% | -4.2% | -6.1% | · | · | · | ·
NS(=O)(=O)c1cc(C(=O)NC2CCSc3ccccc32)ccc1Cl (stereo not given) | -84.1* | 0.844µM* | · | -1.9% | 2.82µM* | 1µM* | 3.79* | 0.541µM* | -20.7% | 0.271µM* | ADP-Glo counter=7.5%
CC1(C)S[C@@H]2C(C(=O)O)NC(=O)N2C1C(=O)O (stereo not given in full) | · | · | · | -3.9% | -9.9% | · | · | · | · | ·
COc1ccccc1Nc1ccc2c(O)cc(S(=O)(=O)O)cc2c1 | -101.7* | -113.0% | 21.3µM* | -0.9% | 22.4µM* | 22.4µM* | 67.5* | 6.07µM* | ? | 5.41µM* | ADP-Glo counter=2.4%
COc1cccc(C2c3c(ncn(-c4ccccc4SC)c3=N)Oc3ccc4ccccc4c32)c1 (stereo not given) | · | · | 20.2% | · | · | · | · | · | · | ·
N#C/C(=C\c1ccc(OCc2ccc(F)cc2)cc1)C(=O)Nc1cccc(C(=O)O)c1 | -15.8 | ? | ? | 1.3% | ? | ? | ? | · | · | ·
COc1ccc(C(=O)N(Cc2ccco2)Cc2ccco2)c(O)c1 | · | · | -12.7% | · | · | · | · | · | · | ·
COc1cc(/C=C2\CC/C(=C\c3cc(OC)c(O)c(OC)c3)C2=O)cc(OC)c1O | ? | 11.2µM* | 126.2% | -6.4% | 6.31µM* | -23.0% | 8.49* | 3.41µM* | 6.07µM* | 5.41µM*
O=C(O)CN1C(=O)/C(=C/c2ccc(N3CCCCC3)o2)SC1=S | ? | 4.74µM* | ? | -5.6% | 44.7µM* | -29.2% | 47.8* | 24.1µM* | 43.3% | 24.1µM*
Cc1c(C(=O)O)sc2ncnc(N3CCCCC3C)c12 (stereo not given) | · | 2.6% | 0.4% | -2.4% | -3.7% | -1.3% | · | · | · | · | ADP-Glo counter=0.1%
O=S(=O)(O)c1cc(O)c2cc(Nc3ccccc3)ccc2c1 | -68.8* | 11.2µM* | ? | -5.9% | 50.1µM* | ? | 84.9* | · | · | · | ADP-Glo counter=-6.0%
NC(=O)C1CCN(c2ncc(-c3cccc(N4CCOCC4)c3)s2)CC1 | · | · | -3.2% | · | · | · | · | · | · | ·
CSC1SCC2C(=O)N(C)C(C(C)C)C(=O)OCC(NC(=O)c3cnc4ccccc4n3)C(=O)NC(C)C(=O)N(C)C1C(=O)N(C)C(C(C)C)C(=O)OCC(NC(=O)c1cnc3ccccc3n1)C(=O)NC(C)C(=O)N2C (stereo not given) | ? | 0.532µM* | ? | -3.2% | 0.562µM* | -7.5% | 0.601* | 0.341µM* | ? | 0.541µM*
CN1CCCC(CNC(=O)c2cnn(-c3ncc4c(n3)-c3ccccc3CC4)c2C2CC2)C1 (stereo not given) | · | · | · | -5.1% | · | · | · | · | · | ·
O=C(N/N=C/c1cn(Cc2cccc(F)c2)c2ccccc12)c1cc(O)cc(O)c1 | -104.3* | 20µM* | · | ? | 22.4µM* | 4.47µM* | 60.1* | 5.41µM* | 24.1µM* | 2.15µM*
O=S(=O)(c1ccc(Br)cc1)N1CCCc2ccccc21 | 1.5 | -34.7% | -0.8% | -0.3% | -13.3% | -1.5% | · | · | · | · | ADP-Glo counter=-5.5%
Cc1cc2c(s1)c1cnn(Cc3ccccc3Br)c(=O)c1n2C | · | · | -0.2% | · | · | · | · | · | · | ·
CCN(CC(=O)Nc1c(F)cccc1F)C(=O)/C=C/c1ccc2ccccc2n1 | -99.7* | 22.4µM* | · | -3.0% | 50.1µM* | ? | 75.7* | 19.2µM* | ? | 3.83µM*
COc1cccc(C(=O)N(Cc2cc3cc4c(cc3nc2N(C)C)OCO4)CC2CCCO2)c1 (stereo not given) | · | · | · | -3.1% | · | · | · | · | · | ·
CN(C)C(CNC(=O)c1cc(-c2ccco2)nc2ccccc12)c1ccccc1 (stereo not given) | -54.0* | ? | · | -2.0% | ? | -9.0% | ? | · | · | · | ADP-Glo counter=-1.1%
CN(C)c1ccc2nc3c(=O)[nH]c(=O)nc-3n(CC(O)C(O)C(O)CO)c2c1 (stereo not given) | -29.2 | 2.99µM* | ? | -12.4% | 44.7µM* | ? | 33.8* | 21.5µM* | 286.7% | 21.5µM*
